Measured values: ChEMBL document CHEMBL1157539, “Thousands of chemical starting points for antimalarial lead identification” (Nature, 2010)
Several values for one entry are separate records, joined by “and”; a condition that tells them apart may be missing. Equal entries are not always repeated.

system: Plasmodium falciparum; experiment: GSK_TCMDC: Inhibition of Plasmodium falciparum Dd2 in whole red blood cells, using parasite LDH activity as an index of growth. Test compounds present at 2uM; assay type: functional

Row | SMILES | Inhibition [%]
1 | NCc1cccc(-c2ccccc2CNC2CCN(Cc3ccccc3)CC2)c1.O=C(O)C(F)(F)F | 4
2 | O=C(O)C(F)(F)F.Oc1ccc(CCNc2nc(NCCOc3ccccc3-c3ccccc3)nc(N3CCNCC3)n2)cc1 | 17
3 | COc1ccc2nccc([C@@H](O)CN3CCC(NS(=O)(=O)c4cc5c(cc4Cl)SCC(=O)N5)CC3)c2c1.O=C(O)C(=O)O | 0
4 | CCOC(=O)c1ccc(OCc2ccc(-c3ccccc3)cc2)cc1 | 0
5 | O=[N+]([O-])c1ccc2nc(Nc3cccc(C(F)(F)F)c3)c(Nc3cccc(C(F)(F)F)c3)nc2c1 | 99
6 | CSCCC(C(=O)O)N1C(=O)c2ccccc2C1=O (stereo not drawn) | 0
7 | Cc1ccc(-c2cc(C(=O)Nc3ccc(S(=O)(=O)N(C)Cc4ccccc4)cc3)[nH]n2)c(O)c1 | 67
8 | O=C(Nc1cccc(CN2CCCN(Cc3cccc(Cl)c3)CC2)c1)c1ccc(Br)cc1.O=C(O)C(F)(F)F | 16
9 | Cc1ccc(-c2nc3ccccc3o2)cc1NCc1cc(Cc2ccccc2)ccc1O | 50
10 | COc1cc(-c2nc(-c3ccncc3)c(-c3ccc4c(c3)CCC4=NO)[nH]2)ccc1OCCN1CCN(C)CC1.Cl | 77
11 | CCCCCN1CCC(NS(=O)(=O)c2cccc(C(=O)Nc3cccc(C(F)(F)F)c3)c2)C1.O=C(O)C(F)(F)F (stereo not drawn) | 17
12 | CCCC(C)Nc1nc(C)cc(N[C@@H](Cc2ccccc2)C(=O)Nc2ccccc2)n1.O=C(O)C(F)(F)F (stereo partly drawn) | 67
13 | CC(C)C1c2ccc(O)cc2CC2C(=O)N(C3CCCCC3)C(=O)N21 (stereo not drawn) | 88

system: HepG2; experiment: GSK_TCMDC: Percent inhibition of human HepG2 cell line. Test compounds present at 10uM.; assay type: functional

Row | SMILES | Inhibition
14 | COc1ccc(-c2nc(NC(=O)Cc3cccc(OC)c3)sc2C)cc1 | 1%
15 | O=C(NCCCNc1nc2ccccc2[nH]1)c1cccc(OC(F)(F)F)c1 | 12%
16 | COCCNCc1ccc(-c2cccc(CN(C(=O)NCCc3ccccc3)C3CCN(Cc4ccccc4)CC3)c2)cc1.O=C(O)C(F)(F)F | 25%
17 | COc1cc2nc(N3CCC(CNC(=O)c4ccc(-c5cccc(C#N)c5)cc4)CC3)nc(N)c2cc1OC | 18%
18 | CCC(C)NS(=O)(=O)c1ccc2nc(Nc3ccc(C)cc3)n(C3CCCCC3C)c2c1 (stereo not drawn) | 1%
19 | COc1ccc2nccc([C@@H](O)CN3CCC(NCc4nc5c(cc4Cl)SCC(=O)N5)C(F)C3)c2c1.Cl (stereo partly drawn) | 20% and 10%
20 | O=C(CCN(Cc1ccco1)c1nc(-c2ccc(F)cc2)nc2ccccc12)NC1CC1 | 0%
21 | Cc1nc(N)nc(N)c1CCCOc1ccccc1Cl | 40%
22 | O=C(Nc1ccc(-c2nc3ccccc3[nH]2)cc1)c1ccc(S(=O)(=O)N2CCCCC2)cc1 | 23%
23 | C(=NN=c1cc(-c2ccccc2)[nH]c2ccccc12)c1cccnc1 | 23%
24 | O=C(Nc1ccc(OC2CCN(Cc3ccc(F)cc3)CC2)c(Cl)c1)c1ccoc1.O=C(O)C(F)(F)F | 0%
25 | O=C(Nc1ccc(Oc2ccccc2)cc1)N1CCC(CCN2CCC(c3c[nH]c4ccccc34)CC2)CC1 | 42%
26 | Cc1cc(=NN=CC=Cc2ccccc2)c2ccccc2[nH]1 | 19%
27 | CC(=O)Nc1cc(C(=O)Nc2cccc(-c3csc(-c4nc5ccccc5[nH]4)c3)c2)ccc1C | 31%
28 | Cc1cc(N2CCCC2)nc(Nc2ccc(NC(=O)c3ccccc3C)cc2)n1 | 22%
29 | CCOc1ccc(-c2noc(-c3c[nH]c4ccccc4c3=O)n2)cc1 | 0%
30 | CCc1ccc(NC(=O)c2ccc(CN3CCCN(Cc4cccc(O)c4)CC3)cc2)cc1.O=C(O)C(F)(F)F | 51%
31 | COc1ccc(-c2cnc3[nH]cc(-c4ccc(C(=O)O)c(C)c4)c3c2)cn1.O=C(O)C(F)(F)F | 23%
32 | Cc1ccnc2nc(C(=O)Nc3cc(Cl)ccc3N3CCOCC3)nn12 | 0%
33 | Clc1ccc(CNc2ccnc(NCc3ccc4c(c3)OCCCO4)n2)c(Cl)c1 | 50%

Row | SMILES | Inhibition
34 | Cn1nc(-c2ccc(NC(=O)Nc3cc(C(F)(F)F)ccc3F)c(F)c2)c2cnc(NCCCN3CCOCC3)nc21.O=C(O)C(F)(F)F | 31%
35 | O=C(O)C(F)(F)F.OC1CCCN(Cc2cccc(-c3ccc(-c4nc5ccccc5[nH]4)cc3)c2)C1 (stereo not drawn) | 25%
36 | O=[N+]([O-])c1cccc(-c2ccc(C=NNc3cc(N4CCCC4)nc(N4CCCC4)n3)o2)c1 | 0%
37 | CN1C(C)(C)CC(NC(=O)c2ccc(-c3cc4cc(Cl)c(Cl)cc4[nH]3)o2)CC1(C)C | 21%
38 | O=C(O)C(=O)O.c1ccc(C2CCC(N3CCC(N4CCCC4)CC3)CC2)cc1 (stereo not drawn) | 9%
39 | CCC(COCc1ccc(Cl)cc1)N(C)CCN(C)C(CC)COCc1ccc(Cl)cc1.Cl (stereo not drawn) | 89%
40 | CCN(CC)/C(=N/C(=N)Nc1ccc(Br)cc1)NCCCCCCN/C(=N\C(=N)Nc1ccc(Br)cc1)N(CC)CC | 0%
41 | NCc1cccc(-c2ccccc2CNC2CCN(Cc3ccccc3)CC2)c1.O=C(O)C(F)(F)F | 0%
42 | O=C(O)C(F)(F)F.Oc1ccc(CCNc2nc(NCCOc3ccccc3-c3ccccc3)nc(N3CCNCC3)n2)cc1 | 22%
43 | COc1ccc2nccc([C@@H](O)CN3CCC(NS(=O)(=O)c4cc5c(cc4Cl)SCC(=O)N5)CC3)c2c1.O=C(O)C(=O)O | 5%
44 | CCOC(=O)c1ccc(OCc2ccc(-c3ccccc3)cc2)cc1 | 18%
45 | O=[N+]([O-])c1ccc2nc(Nc3cccc(C(F)(F)F)c3)c(Nc3cccc(C(F)(F)F)c3)nc2c1 | 0%
46 | CSCCC(C(=O)O)N1C(=O)c2ccccc2C1=O (stereo not drawn) | 0%
47 | Cc1ccc(-c2cc(C(=O)Nc3ccc(S(=O)(=O)N(C)Cc4ccccc4)cc3)[nH]n2)c(O)c1 | 34%
48 | O=C(Nc1cccc(CN2CCCN(Cc3cccc(Cl)c3)CC2)c1)c1ccc(Br)cc1.O=C(O)C(F)(F)F | 38%
49 | Cc1ccc(-c2nc3ccccc3o2)cc1NCc1cc(Cc2ccccc2)ccc1O | 45%
50 | COc1cc(-c2nc(-c3ccncc3)c(-c3ccc4c(c3)CCC4=NO)[nH]2)ccc1OCCN1CCN(C)CC1.Cl | 53%
51 | CCCCCN1CCC(NS(=O)(=O)c2cccc(C(=O)Nc3cccc(C(F)(F)F)c3)c2)C1.O=C(O)C(F)(F)F (stereo not drawn) | 25%
52 | CCCC(C)Nc1nc(C)cc(N[C@@H](Cc2ccccc2)C(=O)Nc2ccccc2)n1.O=C(O)C(F)(F)F (stereo partly drawn) | 50%
53 | CC(C)C1c2ccc(O)cc2CC2C(=O)N(C3CCCCC3)C(=O)N21 (stereo not drawn) | 2%
